Targets with a hit are over-represented here; the source holds about 7,900 in all. About 0.6% of all pairs of compound and target were hits.
How the values were obtained:
Experiment in all cases: log2 fold change, soluble protein after heating vs DMSO (PISA); higher = thermal stabilisation; K562 cells, 10 uM, 30 min; active = over 0.2 and 3.5 SD of the protein, either way, in both replicates (recomputed)
[1] = compound: CS(=O)(=O)c1ccc(-c2cnc(N)c(C(=O)Nc3ccccc3)n2)cc1
Summary of the method: (§1)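 For each measurement, 10 μM compound was applied for 30 min to K562 cells at 2×10^6 cells/mL. Aliquots were heated for 3 min across 48°C-58°C, pooled, and extracted in PBS with 0.5% NP-40 at 4°C; the supernatant after 21,000xg for 90 min was soluble protein. This was quantified by TMTpro 16plex LC-MS/MS with channel sums equalised, and thermal stability was reported relative to control samples from duplicates, on a log2 fold-change scale.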

[2] = compound: C[C@@H](Oc1cc(-c2cnn(C3CCNCC3)c2)cnc1N)c1c(Cl)ccc(F)c1Cl [crizotinib]
Summary of the method: as §1

[3] = compound: C[C@@H]1COCCN1C2=NC(=NC(=C2)C3(CC3)S(=O)(=O)C)C4=C5C=CNC5=CC=C4
Summary of the method: as §1

[4] = compound: C[C@H](C1=CC=C(C=C1)C(=O)NC2=C3C=CNC3=NC=C2)N
Summary of the method: as §1

[5] = compound: C[C@H](Nc1ncnc2nc[nH]c12)c1cc2cccc(Cl)c2c(=O)n1-c1ccccc1 [duvelisib]
Summary of the method: as §1

[6] = compound: Cc1cc(Nc2cc(CN3CCOCC3)c3nc(C)c(Cc4ccc(Cl)cc4F)n3n2)n[nH]1 [gandotinib]
Summary of the method: as §1

[7] = compound: Cc1cc(Nc2cc(N3CCN(C)CC3)nc(Sc3ccc(NC(=O)C4CC4)cc3)n2)n[nH]1 [tozasertib]
Summary of the method: as §1

[8] = compound: Cc1cc(SCc2sc(-c3ccc(C(F)(F)F)cc3)nc2C)ccc1OCC(=O)O
Summary of the method: as §1

[9] = compound: Cc1ccc(-n2nc(C(C)(C)C)cc2NC(=O)Nc2ccc(OCCN3CCOCC3)c3ccccc23)cc1 [doramapimod]
Summary of the method: as §1

[10] = compound: Cc1ccc(C(=O)N(CCCN)[C@@H](c2nc3cc(Cl)ccc3c(=O)n2Cc2ccccc2)C(C)C)cc1 [ispinesib]
Summary of the method: as §1

[11] = compound: Cc1ccc(NC(=O)c2ccc(CN3CC[C@H](N(C)C)C3)c(C(F)(F)F)c2)cc1Nc1nccc(-c2cncnc2)n1 [bafetinib]
Summary of the method: as §1

[12] = compound: Cc1cccc(CC(=O)N2CCc3c2ccc(-c2cn(C)c4ncnc(N)c24)c3F)n1
Summary of the method: as §1

[13] = compound: Cc1cn(-c2cc(NC(=O)c3ccc(C)c(Nc4nccc(-c5cccnc5)n4)c3)cc(C(F)(F)F)c2)cn1 [nilotinib]
Summary of the method: as §1

[14] = compound: Cc1nc(Nc2n[nH]c3c2CN(C(=O)N[C@H](CN(C)C)c2ccccc2)C3(C)C)c2sccc2n1
Summary of the method: as §1

[15] = compound: Cc1nc(Nc2ncc(C(=O)Nc3c(C)cccc3Cl)s2)cc(N2CCN(CCO)CC2)n1 [dasatinib]
Summary of the method: as §1

[16] = compound: Cc1ncc(-c2ccnc(Nc3ccc(S(C)(=O)=O)cc3)n2)n1C(C)C
Summary of the method: as §1

[17] = compound: Cn1cc(-c2ccc3c(c2)CCN3C(=O)Cc2cccc(C(F)(F)F)c2)c2c(N)ncnc21
Summary of the method: as §1

[18] = compound: Cn1cc(-c2ccc3nnc(C(F)(F)c4ccc5ncccc5c4)n3n2)cn1
Summary of the method: as §1

[19] = compound: Cn1cncc1[C@@](N)(c1ccc(Cl)cc1)c1ccc2c(c1)c(-c1cccc(Cl)c1)cc(=O)n2C [tipifarnib]
Summary of the method: as §1

[20] = compound: FC(F)(F)c1ccc(/C=C/c2nc(COc3ccc(CCCCn4ccnn4)cc3)co2)cc1 [mubritinib]
Summary of the method: as §1

Measured: log2 fold change

LNPK (UniProt Q9C0E8)
Sequence of UniProt Q9C0E8 (Q9C0E8 whole entry, looked up): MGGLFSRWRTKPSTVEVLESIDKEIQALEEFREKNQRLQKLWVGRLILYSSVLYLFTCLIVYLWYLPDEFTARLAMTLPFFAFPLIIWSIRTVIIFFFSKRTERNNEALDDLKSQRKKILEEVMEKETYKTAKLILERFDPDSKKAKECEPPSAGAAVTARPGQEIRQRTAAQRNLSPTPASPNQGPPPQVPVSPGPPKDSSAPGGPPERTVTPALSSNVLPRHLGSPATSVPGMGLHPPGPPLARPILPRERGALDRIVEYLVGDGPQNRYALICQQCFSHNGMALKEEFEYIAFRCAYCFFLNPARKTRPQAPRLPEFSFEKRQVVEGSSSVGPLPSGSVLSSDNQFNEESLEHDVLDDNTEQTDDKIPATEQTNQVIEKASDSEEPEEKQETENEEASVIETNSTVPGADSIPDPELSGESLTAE
inactive: [1] -0.016 | [2] 0.077 | [3] 0.007 | [4] -0.036 | [5] -0.017 | [6] -0.022 | [7] 0.002 | [8] -0.085 | [9] -0.044 | [10] 0.022 | [11] -0.081 | [12] -0.035 | [13] -0.001 | [14] -0.009 | [15] 0.052 | [16] -0.007 | [17] 0.025 | [18] 0.011 | [19] 0.054 | [20] 0.072

IRF2BPL (UniProt Q9H1B7)
Sequence of UniProt Q9H1B7 (Q9H1B7 whole entry, looked up): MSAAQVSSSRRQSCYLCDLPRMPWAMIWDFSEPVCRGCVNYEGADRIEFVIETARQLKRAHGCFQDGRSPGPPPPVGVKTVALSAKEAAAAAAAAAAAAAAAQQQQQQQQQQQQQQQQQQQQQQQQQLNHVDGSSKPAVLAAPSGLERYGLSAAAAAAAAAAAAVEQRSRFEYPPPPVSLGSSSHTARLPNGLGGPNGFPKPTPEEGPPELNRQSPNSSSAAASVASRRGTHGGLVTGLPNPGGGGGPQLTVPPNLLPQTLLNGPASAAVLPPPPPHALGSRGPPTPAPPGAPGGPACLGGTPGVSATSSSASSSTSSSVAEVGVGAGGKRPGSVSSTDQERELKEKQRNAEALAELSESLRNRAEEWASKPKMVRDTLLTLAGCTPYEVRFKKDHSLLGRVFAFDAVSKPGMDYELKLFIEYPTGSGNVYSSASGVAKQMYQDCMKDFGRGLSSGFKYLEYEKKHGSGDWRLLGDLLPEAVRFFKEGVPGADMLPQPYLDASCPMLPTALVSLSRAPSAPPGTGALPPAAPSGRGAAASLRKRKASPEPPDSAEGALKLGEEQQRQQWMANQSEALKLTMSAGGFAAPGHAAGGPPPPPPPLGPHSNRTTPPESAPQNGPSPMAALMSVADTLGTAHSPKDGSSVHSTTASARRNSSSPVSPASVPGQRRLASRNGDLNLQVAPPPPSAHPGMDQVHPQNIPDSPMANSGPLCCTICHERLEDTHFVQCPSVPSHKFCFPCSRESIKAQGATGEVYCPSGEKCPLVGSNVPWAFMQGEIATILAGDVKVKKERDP
inactive: [1] -0.034 | [2] 0.133 | [3] 0.249 | [4] -0.005 | [5] 0.106 | [6] -0.041 | [7] 0.034 | [8] 0.066 | [9] -0.061 | [10] -0.083 | [11] -0.038 | [12] 0.012 | [13] -0.07 | [14] -0.034 | [15] -0.034 | [16] -0.029 | [17] 0.083 | [18] -0.084 | [19] -0.067 | [20] -0.055

ILF2 (UniProt Q12905)
Sequence of UniProt Q12905 (Q12905 whole entry, looked up): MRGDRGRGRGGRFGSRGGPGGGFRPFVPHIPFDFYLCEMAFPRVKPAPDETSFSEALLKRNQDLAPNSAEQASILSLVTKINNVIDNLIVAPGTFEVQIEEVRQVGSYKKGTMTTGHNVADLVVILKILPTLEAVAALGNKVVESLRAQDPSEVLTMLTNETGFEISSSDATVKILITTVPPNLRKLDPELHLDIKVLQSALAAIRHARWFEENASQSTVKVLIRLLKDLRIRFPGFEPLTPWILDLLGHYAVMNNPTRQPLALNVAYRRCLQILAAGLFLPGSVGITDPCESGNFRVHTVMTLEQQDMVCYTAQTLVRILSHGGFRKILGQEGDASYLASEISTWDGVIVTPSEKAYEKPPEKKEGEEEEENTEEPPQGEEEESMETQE
inactive: [1] -0.168 | [2] -0.164 | [3] -0.153 | [4] 0.206 | [5] -0.126 | [6] 0.07 | [7] -0.024 | [8] 0.022 | [9] 0.063 | [10] 0.038 | [11] 0.093 | [12] -0.012 | [13] -0.011 | [14] 0.251 | [15] 0.121 | [16] 0.3 | [17] -0.151 | [18] -0.084 | [19] 0.006 | [20] -0.071

KHDC4 (UniProt Q7Z7F0)
inactive: [1] 0.045 | [2] -0.091 | [3] 0 | [4] -0.074 | [5] 0.255 | [6] -0.052 | [7] 0.013 | [8] 0.207 | [9] -0.054 | [10] 0.027 | [11] -0.051 | [12] 0.057 | [13] 0.063 | [14] -0.054 | [15] -0.009 | [16] -0.053 | [17] -0.006 | [18] -0.053 | [19] -0.133 | [20] 0.004

KIFBP (UniProt Q96EK5)
inactive: [1] -0.036 | [2] -0.025 | [3] 0.079 | [4] 0.08 | [5] 0.007 | [6] -0.051 | [7] 0.065 | [8] 0.085 | [9] -0.053 | [10] -0.139 | [11] 0.006 | [12] 0.094 | [13] -0.162 | [14] -0.079 | [15] -0.114 | [16] -0.004 | [17] -0.084 | [18] -0.046 | [19] -0.063 | [20] -0.078

KSR1 (UniProt Q8IVT5)
Sequence of UniProt Q8IVT5 (Q8IVT5 whole entry, looked up): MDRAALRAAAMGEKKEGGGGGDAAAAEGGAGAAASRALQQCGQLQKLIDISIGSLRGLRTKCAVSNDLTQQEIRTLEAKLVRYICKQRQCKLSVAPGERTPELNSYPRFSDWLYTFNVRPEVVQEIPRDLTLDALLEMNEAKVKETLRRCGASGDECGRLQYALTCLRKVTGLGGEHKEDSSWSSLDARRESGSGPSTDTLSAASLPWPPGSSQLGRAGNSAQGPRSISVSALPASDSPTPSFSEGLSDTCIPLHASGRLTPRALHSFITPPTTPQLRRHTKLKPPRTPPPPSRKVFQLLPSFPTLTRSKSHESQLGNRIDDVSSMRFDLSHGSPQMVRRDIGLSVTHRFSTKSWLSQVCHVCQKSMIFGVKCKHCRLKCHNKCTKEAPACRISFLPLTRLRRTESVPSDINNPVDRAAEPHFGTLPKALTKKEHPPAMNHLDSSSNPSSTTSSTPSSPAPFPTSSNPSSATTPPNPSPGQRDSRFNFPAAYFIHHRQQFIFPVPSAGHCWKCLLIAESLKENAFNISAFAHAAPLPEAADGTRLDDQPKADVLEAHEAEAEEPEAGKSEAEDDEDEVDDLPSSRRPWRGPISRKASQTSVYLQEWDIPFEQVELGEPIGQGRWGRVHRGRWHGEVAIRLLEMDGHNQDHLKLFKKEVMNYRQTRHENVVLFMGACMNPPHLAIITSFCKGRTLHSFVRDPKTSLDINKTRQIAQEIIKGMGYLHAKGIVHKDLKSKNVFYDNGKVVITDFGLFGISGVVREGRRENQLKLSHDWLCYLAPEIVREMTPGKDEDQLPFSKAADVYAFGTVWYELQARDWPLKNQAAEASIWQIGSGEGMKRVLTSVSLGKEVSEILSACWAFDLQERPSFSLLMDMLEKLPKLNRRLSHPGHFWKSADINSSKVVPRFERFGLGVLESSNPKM
inactive: [1] -0.017 | [2] -0.287 | [3] 0.036 | [4] 0.047 | [5] 0.031 | [6] -0.067 | [7] -0.221 | [8] -0.017 | [9] 0.052 | [10] -0.113 | [11] 0.035 | [12] -0.052 | [13] -0.052 | [14] -0.303 | [15] -0.228 | [16] -0.021 | [17] 0.003 | [18] -0.129 | [19] -0.086 | [20] -0.233

INTS7 (UniProt Q9NVH2)
Sequence of UniProt Q9NVH2 (Q9NVH2 whole entry, looked up): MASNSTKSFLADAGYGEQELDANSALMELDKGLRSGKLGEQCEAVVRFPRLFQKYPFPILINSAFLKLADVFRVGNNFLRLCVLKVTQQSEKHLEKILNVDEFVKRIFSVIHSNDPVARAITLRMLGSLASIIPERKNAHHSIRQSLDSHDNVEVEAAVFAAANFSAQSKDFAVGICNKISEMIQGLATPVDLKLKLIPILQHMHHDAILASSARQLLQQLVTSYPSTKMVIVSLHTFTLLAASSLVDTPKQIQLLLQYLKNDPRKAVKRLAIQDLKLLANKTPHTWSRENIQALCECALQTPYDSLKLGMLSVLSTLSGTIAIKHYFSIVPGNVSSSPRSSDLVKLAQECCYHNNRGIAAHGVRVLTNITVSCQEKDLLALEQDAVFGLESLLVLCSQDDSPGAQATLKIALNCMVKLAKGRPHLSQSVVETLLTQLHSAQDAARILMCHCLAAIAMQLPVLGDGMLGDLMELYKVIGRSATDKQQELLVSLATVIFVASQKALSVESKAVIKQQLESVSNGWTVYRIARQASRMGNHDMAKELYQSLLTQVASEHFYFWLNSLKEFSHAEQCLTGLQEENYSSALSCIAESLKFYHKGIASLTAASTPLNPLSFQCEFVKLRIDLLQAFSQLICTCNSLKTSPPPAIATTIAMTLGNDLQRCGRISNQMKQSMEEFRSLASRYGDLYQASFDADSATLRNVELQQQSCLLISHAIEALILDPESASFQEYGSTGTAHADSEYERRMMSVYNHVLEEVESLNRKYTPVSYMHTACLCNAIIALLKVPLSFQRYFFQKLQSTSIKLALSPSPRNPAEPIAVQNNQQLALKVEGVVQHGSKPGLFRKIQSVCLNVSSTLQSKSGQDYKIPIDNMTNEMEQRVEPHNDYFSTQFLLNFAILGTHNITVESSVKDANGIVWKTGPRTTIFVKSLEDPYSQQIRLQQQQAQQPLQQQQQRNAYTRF
inactive: [1] 0.009 | [2] -0.133 | [3] -0.053 | [4] -0.054 | [5] 0 | [6] 0.211 | [7] 0.008 | [8] 0.014 | [9] -0.091 | [10] -0.036 | [11] 0.02 | [12] 0.033 | [13] -0.054 | [14] -0.025 | [15] -0.109 | [16] 0.114 | [17] -0.021 | [18] 0.017 | [19] -0.132 | [20] -0.123

LUZP1 (UniProt Q86V48)
Sequence of UniProt Q86V48 (Q86V48 whole entry, looked up): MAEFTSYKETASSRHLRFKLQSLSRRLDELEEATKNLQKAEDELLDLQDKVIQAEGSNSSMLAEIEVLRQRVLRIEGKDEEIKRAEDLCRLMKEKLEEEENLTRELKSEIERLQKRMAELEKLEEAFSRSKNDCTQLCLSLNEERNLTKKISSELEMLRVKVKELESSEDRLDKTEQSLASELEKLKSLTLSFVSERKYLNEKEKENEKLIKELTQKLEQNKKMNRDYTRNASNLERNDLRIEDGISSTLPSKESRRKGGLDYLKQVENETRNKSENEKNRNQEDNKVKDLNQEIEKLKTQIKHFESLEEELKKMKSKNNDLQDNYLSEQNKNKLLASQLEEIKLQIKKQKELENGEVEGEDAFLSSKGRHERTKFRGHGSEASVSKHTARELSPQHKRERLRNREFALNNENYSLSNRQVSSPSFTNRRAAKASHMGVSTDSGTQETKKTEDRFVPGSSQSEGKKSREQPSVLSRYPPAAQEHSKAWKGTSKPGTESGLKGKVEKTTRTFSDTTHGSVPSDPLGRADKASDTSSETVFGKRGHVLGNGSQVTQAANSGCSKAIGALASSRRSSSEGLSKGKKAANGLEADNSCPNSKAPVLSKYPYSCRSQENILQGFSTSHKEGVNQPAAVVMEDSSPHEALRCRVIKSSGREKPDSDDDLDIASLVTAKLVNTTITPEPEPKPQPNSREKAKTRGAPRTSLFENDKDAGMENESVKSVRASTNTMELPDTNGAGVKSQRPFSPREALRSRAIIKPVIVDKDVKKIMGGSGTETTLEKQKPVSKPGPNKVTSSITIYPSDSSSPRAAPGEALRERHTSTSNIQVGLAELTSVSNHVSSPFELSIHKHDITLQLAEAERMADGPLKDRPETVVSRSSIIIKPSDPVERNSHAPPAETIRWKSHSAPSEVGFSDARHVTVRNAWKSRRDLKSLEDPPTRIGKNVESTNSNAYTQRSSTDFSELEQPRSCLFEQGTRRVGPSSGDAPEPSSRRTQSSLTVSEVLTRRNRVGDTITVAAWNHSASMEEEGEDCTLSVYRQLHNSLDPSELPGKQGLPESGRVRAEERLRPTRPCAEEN
inactive: [1] 0.183 | [2] -0.259 | [3] -0.265 | [4] 0.191 | [5] -0.009 | [6] 0.058 | [7] 0.196 | [8] 0.206 | [9] 0.017 | [10] -0.138 | [11] -0.075 | [12] -0.028 | [13] -0.086 | [14] -0.35 | [15] 0.106 | [16] 0.21 | [17] -0.129 | [18] -0.104 | [19] 0.186 | [20] -0.055

LDAH isoform 2 (UniProt Q9H6V9)
Sequence of UniProt Q9H6V9 (Q9H6V9 whole entry, looked up): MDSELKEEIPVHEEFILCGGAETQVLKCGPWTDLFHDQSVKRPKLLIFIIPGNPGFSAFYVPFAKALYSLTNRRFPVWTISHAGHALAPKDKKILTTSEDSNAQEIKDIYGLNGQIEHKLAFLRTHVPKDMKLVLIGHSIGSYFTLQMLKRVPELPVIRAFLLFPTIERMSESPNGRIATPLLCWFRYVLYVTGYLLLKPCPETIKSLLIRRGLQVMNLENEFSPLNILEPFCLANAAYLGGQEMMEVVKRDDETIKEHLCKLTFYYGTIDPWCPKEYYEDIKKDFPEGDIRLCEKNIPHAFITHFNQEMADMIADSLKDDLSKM
inactive: [1] 0.052 | [3] 0.064 | [4] -0.035 | [5] 0.001 | [6] -0.001 | [7] -0.047 | [8] 0.204 | [9] 0.019 | [11] -0.188 | [12] -0.027 | [13] 0.175 | [14] -0.122 | [15] -0.215 | [16] -0.035 | [17] 0.082 | [18] -0.025 | [19] 0.076 | [20] 0.094
active: [2] -0.308 | [10] -0.438
